CYP2C19 activ: human CYP2C19 activators, primary screen, biochemical, luminescence. Cytochrome P450 2C19 (Homo sapiens), P33261. recombinant CYP2C19, luciferin-H EGE luminescence; hits give high values; 0 = fully inhibited enzyme, 1 = untreated enzyme. activation factor at 5 µM. 96,000 tested, under 10 active. AID 1025, 2008;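 active means activation factor of at least 2 at 5 µM in the primary screen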
Target sequence (P33261 whole entry, looked up): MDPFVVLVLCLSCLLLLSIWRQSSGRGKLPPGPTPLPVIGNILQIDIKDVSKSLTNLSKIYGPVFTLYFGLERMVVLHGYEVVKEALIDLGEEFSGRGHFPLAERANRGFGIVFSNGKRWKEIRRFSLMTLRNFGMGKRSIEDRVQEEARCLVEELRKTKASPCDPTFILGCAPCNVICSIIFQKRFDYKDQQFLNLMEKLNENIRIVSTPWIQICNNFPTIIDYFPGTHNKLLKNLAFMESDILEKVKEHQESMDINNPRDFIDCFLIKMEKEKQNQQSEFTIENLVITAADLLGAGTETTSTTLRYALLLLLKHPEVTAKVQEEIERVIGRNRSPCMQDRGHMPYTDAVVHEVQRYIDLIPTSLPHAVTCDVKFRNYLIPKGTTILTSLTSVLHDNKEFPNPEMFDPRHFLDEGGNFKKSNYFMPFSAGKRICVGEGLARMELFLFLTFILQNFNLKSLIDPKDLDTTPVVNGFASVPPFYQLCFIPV
CYP2C9 act: human CYP2C9 activators, primary screen, biochemical, luminescence; Cytochrome P450 2C9 (Homo sapiens), P11712; recombinant CYP2C9, luciferin-H conversion; hits give high values; factor 1 = untreated enzyme, 0 = blocked; activation factor at 5 µM; 96,000 tested, 1.4% active; AID 1024, 2008;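 active means activation factor of 2 or more for CYP2C9 at a 5 µM dose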
CYP2C19 inhib: blockers of cytochrome P450 2C19 activity – biochemical, luminescence, ADME assay, primary screen. CYP2C19 Supersomes, luciferin-H EGE luminescence, 30 min. inhibition, % at 5 µM. 96,000 tested, 21% active;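 active means CYP2C19 inhibition above a set limit at 5 µM in the primary screen, cut at about 50% in these data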
PostGolgi yeast: phenotypic screen on post-Golgi transport, primary screen. AID 739, 2007. inhibition, % at 10 µM. post-Golgi transport phenotypic cell assay. 98,000 tested, 0.9% active;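 further: yeast cells grown in 1536-well plates; yeast grown about 18 h at 30C before absorbance read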
PostGolgi ctrl: growth inhibition of yeast control strain, primary screen, counter-screen for post-Golgi transport modulator project; efflux-deficient yeast background strain, growth absorbance A615, 16 h; inhibition, % at 10 µM; 98,000 tested, 5% active
CYP2C9 inh: blockers of cytochrome P450 2C9 activity – biochemical, luminescence, ADME assay, primary screen. P11712. CYP2C9 Supersomes, luciferin-H conversion. inhibition, % at 5 µM. 96,000 tested, 20% active. AID 777, 2007;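 active means blocking of liver enzyme CYP2C9 beyond about 50% at 5 µM, limit read from the data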
A number is an active result; 0 = inactive; - = not tested or not shown. In the library only some 32% were active in any assay of this set; here they are far more common. Unless noted, no stated cut-off is given here; in the data, active means inhibition above about 30%; inactive means the rest.

SMILES	CYP2C19 activ	CYP2C9 act	CYP2C19 inhib	PostGolgi yeast	PostGolgi ctrl	CYP2C9 inh
CC1=C(c2ccc(C)cc2)S(=O)(=O)N(CC(=O)O)C1=O	0	0	0	0	0	82
O=C1CSc2ccccc2N1Cc1ccccc1F	0	0	0	0	0	0
O=S(=O)(c1ccc(Oc2ccc(-c3nnco3)cc2)nc1)N1CCC(Cc2ccccc2)CC1	0	0	0	0	0	58.2
O=C(c1n[nH]c(=O)c2ccccc12)N1CCN(C2c3ccccc3-c3ccccc32)CC1	0	0	67.8	0	32.9	63.7
O=C(CNCC1CCCO1)Nc1ccccc1N1CCCCCC1 (stereo unspecified)	0	0	0	0	0	0
Cc1ccc(SC(c2ccc(C)cc2)C(Cn2cncn2)C(=O)c2ccccc2)cc1 (stereo unspecified)	0	0	0	0	0	0
COc1ccc(C2c3cc(OC)c(OC)cc3CCN2C2CC(=O)N(c3ccccc3)C2=O)cc1OC (stereo unspecified)	0	0	0	0	0	0
Cc1cccc2c(=O)cc(C)n(CC(=O)N3CCCCC3)c12	0	0	88	0	0	0
CC(C)C(=O)Nc1nnc(CSCc2ccccc2F)s1	0	0	69.9	0	0	0
COc1ccc(Cn2ccnc2)cc1Br	0	0	92	0	0	88
Cc1ccccc1CNc1nc(N)n(-c2ccccc2)n1	0	0	0	0	0	0
c1cncc(CNc2c3c(nc4nnnn24)CCCC3)c1	0	0	68.0	0	0	0
O=C1CN(C(=O)COC(=O)COc2ccc3c(c2)CCC3)c2ccccc2N1	0	0	0	0	0	0
O=C(CCN1CCN(c2ccccc2)CC1)Nc1ccc(OCc2ccccc2)cc1	0	0	0	0	0	0
CCOCCCNC(=S)N1C2CCC1CC(NC(=O)NC13CC4CC(CC(C4)C1)C3)C2 (stereo unspecified)	0	0	0	0	0	0
CC1=CCC2C(=O)N(c3nc(C)cc(C)n3)C(=O)C2C1 (stereo unspecified)	0	0	0	0	0	0
COc1cccc(Cn2c(C3CC3)nc3ccc(NC(=O)c4ccco4)cc3c2=O)c1	0	0	0	0	31	0
COc1ccc(Br)cc1-c1nc(C)c(C(C)=O)n1O	0	0	0	0	0	0
CC(C)(C)n1ncc2c(=O)n(CC(=O)c3ccccc3)cnc21	-	-	-	0	0	-
CN1CCN(S(=O)(=O)c2ccc(SCCOc3ccccc3)nc2)CC1	0	0	51	0	0	0
Cc1ccc(N(C(=O)c2ccccn2)C2(C(=O)NC3CCCC3)CCCCC2)cc1	0	0	0	0	0	93
O=C(COC(=O)C12CC3CC(CC(O)(C3)C1)C2)N1CCN(S(=O)(=O)c2ccc(Cl)cc2)CC1	-	-	-	0	0	-
CCOC(=O)Nc1ccc(NS(=O)(=O)c2ccc(C)cc2)cc1	0	0	99.1	0	0	95.9
Cn1c2ccccc2c2c(C(=O)NCCCN3CCCC3=O)cn(C3CCCCC3)c(=O)c21	0	0	0	0	0	55
CCOC(=O)C1=C(C)Nc2nc(=S)[nH]n2C1c1ccc(Cl)cc1 (stereo unspecified)	0	0	0	0	31	0
SMILES	CYP2C19 activ	CYP2C9 act	CYP2C19 inhib	PostGolgi yeast	PostGolgi ctrl	CYP2C9 inh
COc1cccc(-c2nc(=S)c3c(n2CCCO)CCCC3)c1	0	0	0	0	0	0
CC(C)c1noc2ncc(C(=O)c3cc(Cl)cc(Cl)c3O)cc12	0	0	81	0	0	100
O=C(c1ccccc1S(=O)(=O)NCc1ccccc1)N1CCCC1	0	0	90	0	0	66
COc1ccc(-n2c(Cc3cccn3C)nnc2SCC(=O)Nc2ccc(C)cc2)cc1	0	0	0	0	0	52.6
C(=N\N1CCN(C2c3ccccc3-c3ccccc32)CC1)/c1cccs1	0	0	0	0	0	82
Cn1cccc1C(=O)NC(=O)COC(=O)C12CC3CC(CC(O)(C3)C1)C2	0	0	0	0	0	0
O=C(Nc1cccc(Cl)c1)Nc1nccs1	0	0	0	0	0	0
O=C(COc1ccc(Cl)cc1Cl)Nc1nc2n(n1)C(c1ccccc1)CC(=O)N2 (stereo unspecified)	0	0	0	0	0	0
O=C(O)CCc1ccc(-c2ccc(F)cc2)n1Cc1ccco1	0	0	57	0	0	0
O=C(Oc1ccc(OC(=O)N2CCCCC2)cc1)c1ccccc1	0	0	0	0	0	0
O=C(Nc1ccc2nc(C3CC3)n(Cc3ccc(F)cc3)c(=O)c2c1)c1ccco1	0	0	56	0	0	67
CCN(CC)C(=O)C(=O)c1cccn1-c1ccccc1C#N	0	0	0	0	0	0
Clc1ccc(Cc2ccc(Cl)nn2)c(Cl)c1	0	0	73	0	0	0
COCCn1c(C)cc(C(=O)COC(=O)c2ccc(N3CCCC3=O)cc2)c1C	0	0	0	0	0	0
Cc1ccc(S(=O)(=O)N2CCN(c3nc(C(C)C)c4c(c3C#N)CC(C)(C)OC4)CC2)cc1	0	0	67.8	0	0	94.9
CC1(C)NC(=O)N(CC(O)COc2ccc(N3C(=O)c4ccccc4C3=O)cc2)C1=O (stereo unspecified)	0	0	0	0	0	0
CC(C)(NO)/C(=N/O)c1ccc(Br)cc1	0	0	64.2	0	0	0
COc1ccc(NC(=O)CSc2nc3ncccc3[nH]2)cc1OC	0	0	0	0	0	0
CC1(C)CC(=O)C2=C(C1)N(Cc1ccco1)C(=O)C2(O)C(F)(F)F (stereo unspecified)	0	0	0	0	0	0
O=C(CCCCCN1C(=O)c2ccccc2C1=O)Nc1ccc2c(c1)OCCO2	0	0	71.2	0	0	75.9
COc1ccc(NC(C)=O)cc1NC(C)C(=O)Nc1cccc2ccccc12 (stereo unspecified)	0	0	67	0	0	82
COC(=O)c1ccccc1NC(=O)c1ccc(COc2ccc(C)c(C)c2)o1	0	0	52	0	0	0
Cc1cccnc1N(C(=O)Nc1ccccc1)C1=NCC(C)(C)S1	0	0	0	0	0	0
Cc1ccc(-n2c(C)nn(-c3ncc(C(F)(F)F)cc3Cl)c2=O)cc1	0	0	0	0	0	0
CS(=O)(=O)c1ccc(Cl)c(S(=O)(=O)NCc2ccccc2)c1	0	0	0	0	0	0
SMILES	CYP2C19 activ	CYP2C9 act	CYP2C19 inhib	PostGolgi yeast	PostGolgi ctrl	CYP2C9 inh
O=C(NCc1cccnc1)c1c[nH]c2cc3c(cc2c1=O)OCCO3	0	0	0	0	0	0
CC(=O)c1c(C)nc(-c2ccc(Cl)cc2)nc1NC(=O)C(C)C	0	0	62	0	0	94
COc1ccc(NC(=O)c2ccco2)cc1NC(=O)c1c(F)c(F)c(OC)c(F)c1F	0	0	0	0	0	0
O=C(c1cc2c(ccc3ccccc32)oc1=O)N1CCCC1	0	0	0	0	0	73
Cc1ccc(-n2nnnc2SCC(=O)Nc2c(C)n(C)n(-c3ccccc3)c2=O)cc1	0	0	0	0	0	0
COc1ccc(-c2nnc3sc(C(C)N4C(=O)c5ccccc5C4=O)nn23)cc1 (stereo unspecified)	-	-	-	0	0	-
COc1cc(NC(=O)c2ccco2)c(OC)cc1NC(=O)c1cc(OC)c(OC)c(OC)c1	0	0	0	0	0	0
CC1(C)CC(=O)C2=C(C1)Nc1cc3c(cc1C2c1ccc(F)cc1)OCO3 (stereo unspecified)	0	0	0	0	0	0

Source: PubChem BioAssay (several laboratories)
